Screening results from PubChem.
Cruzain noTriton: blocks cruzain activity in detergent-free assay. actives 2.3% (n = 200,000). Potency, µM, inactives show max response, negative = inhibition, hits mostly inhibitors. AID 1476. P25779. purified cruzain, Z-FR-AMC fluorescence, no detergent;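 further: plate controls were enzyme without inhibitor for no effect and buffer without enzyme for full effect; nearly all actives have a fitted effect of over 40% in size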
Target sequence (P25779 123-467 limits assumed): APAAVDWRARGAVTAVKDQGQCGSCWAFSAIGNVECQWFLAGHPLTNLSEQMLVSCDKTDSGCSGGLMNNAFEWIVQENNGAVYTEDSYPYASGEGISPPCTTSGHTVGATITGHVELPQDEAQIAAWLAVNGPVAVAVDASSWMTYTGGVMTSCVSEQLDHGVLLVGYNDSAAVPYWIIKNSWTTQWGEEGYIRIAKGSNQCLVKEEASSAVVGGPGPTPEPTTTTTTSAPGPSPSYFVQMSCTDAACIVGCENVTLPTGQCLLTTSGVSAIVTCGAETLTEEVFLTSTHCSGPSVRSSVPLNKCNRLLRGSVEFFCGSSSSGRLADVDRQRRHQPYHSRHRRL
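Detergent-free condition (0.00005% Triton X-100) in acetate buffer pH 5.5 with DTT. 1.5 nM enzyme and compound were pre-mixed 15 min, then 2 uM Z-FR-AMC substrate added; reaction progress from fluorescence change between first and third reads (60 s).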
Cruzain Triton: blocks cruzain activity in presence of Triton detergent. purified cruzain, Z-FR-AMC fluorescence, 0.01% Triton. Potency, µM, inactives show max response, negative = inhibition, usual class: inhibitors. actives 0.43% (n = 200,000);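 further: plate controls were neutral wells for no effect and buffer without enzyme for full effect; nearly all actives have a fitted effect of over 40% in size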
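Purified cruzain (1.5 nM final) was preincubated with compounds for 15 min at room temperature in 100 mM sodium acetate pH 5.5, 5 mM DTT, 0.01% Triton X-100. Reaction started with 2 uM Z-FR-AMC; AMC fluorescence change over 60 s gave activity.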
* = called active by the depositor; ? = inconclusive. An excerpt weighted towards active compounds, which were near 2.4% of everything screened. The call rests on the fitted dose curve; in most records, active means well fitted curve in the direction sought with a large enough effect; inconclusive means small, poorly fitted or top-dose-only effect, or another doubt; inactive means no such curve, though single readings can be large; an effect the other way counts as inactive or inconclusive. Potency means the concentration at half of the fitted maximal effect.

SMILES | Cruzain noTriton | Cruzain Triton
Cc1csc(NC(=O)CSc2nnc(C)n2Cc2ccco2)n1 | 0% | 1%
O=S(=O)(O)[C@@H](CO)c1ccccc1 (tested in a mixture with another compound) | 2% | 4%
Cn1c(=N)c(S(=O)(=O)c2ccc(F)cc2)cc2c(=O)n3ccccc3nc21 | ? | 32µM*
CC(=O)c1cccc(NC(=O)C2CCN(S(=O)(=O)c3ccc(F)cc3)CC2)c1 | -11% | 2%
Cc1ccc(-c2cc(C(=O)Nc3cnn(C45CC6CC(CC(C6)C4)C5)c3)no2)cc1 | 13µM* | 5%
Cc1ccc2c(c1)N(C(=O)C1CCN(S(=O)(=O)c3c(C)noc3/C=C/c3ccccc3F)CC1)CCO2 | 13µM* | -5%
O=C(CCc1ccccc1)NCc1ccccn1 | -2% | 3%
COc1cc(/C=N/Nc2nc3ccccc3s2)ccc1OC(=O)c1ccccc1F | ? | -3%
COc1ccc(OC)c(-c2cc(C(=O)Nc3sc4c(c3C#N)CCC(C)C4)c3ccccc3n2)c1 (stereo not given) | ? | 1%
COC1=CC(=O)C(O)=C/C1=C\C=C\c1ccccc1 | -9% | -13%
O=c1cc(CN2CCN(c3ccccc3F)CC2)c2cc(O)c(-c3ccccc3)cc2o1 | 7.9µM* | -3%
C=CCOc1cccc(/C=N/NC(=O)C(=O)NCc2ccco2)c1 | ? | 5%
COCCNc1nc2c(S(=O)(=O)c3ccccc3)nnn2c2ccc(Cl)cc12 | 9% | 0%
O=C(On1c(-c2ccccc2)nc2ccccc2c1=O)c1ccco1 | ? | 28µM*
C/C(=N\N=C(/N)SC1CC(=O)N(c2ccc(Cl)cc2)C1=O)c1cccs1 (stereo not given) | -4% | -16%
COc1ccc(-c2nc3cnc(Nc4ccccc4)nc3n(Cc3cccs3)c2=O)cc1 | -1% | 0%
O=c1[nH]c(-c2ccc(Cl)cc2)nc2c1cnn2-c1ccccc1 | 25µM* | 5%
CCc1ccc(NCc2cc3ccc(OC)cc3n(CC(=O)Nc3c(C)cc(C)cc3C)c2=O)cc1 | 3% | -2%
COC(=O)c1ccc(-c2nc3ccccc3o2)cc1 | 7% | 2%
Cc1nc(NC(=O)/C=C/c2ccccc2)sc1C(=O)Nc1ccccc1 | -19% | 3%
COc1ccc(C)cc1NC(=O)C(OC(=O)c1ccc(Cl)c(S(=O)(=O)N(C)c2ccccc2)c1)c1ccccc1 (stereo not given) | 10µM* | 3%
CC(C)c1ccc(NC(=O)Cn2nnc(C(=O)NCc3cccs3)c2N)cc1 | -7% | 0%
CCN(Cc1ccccc1)C(=O)Cn1c(=O)n(Cc2ccccc2)c(=O)c2c1c1cc(OC)ccc1n2C | -9% | 1%
Cc1cc(C)cc(N2C(=O)CC(c3ccc(C(F)(F)F)cc3)C3=C2COC3=O)c1 (stereo not given) | 0% | -2%
COc1ccc(-c2oc3ncn4nc(COc5ccc(C)cc5)nc4c3c2-c2ccc(OC)cc2)cc1 | 7% | 2%
SMILES | Cruzain noTriton | Cruzain Triton
COc1ccc2nc(/C(C#N)=C\c3ccc(Oc4ccc([N+](=O)[O-])cn4)cc3)[nH]c2c1 | 25µM* | -6%
CC(=O)C1=C(C)NC(SCC(=O)c2ccc(Cl)cc2Cl)=C(C#N)C1c1ccco1 (stereo not given) | 32µM* | -10%
CCOC(=O)c1c(NC(=O)c2nc(SC(C)C)ncc2Cl)sc2c1CCCC2 | 1% | 1%
C[C@H](NC(=O)c1ccccc1Cl)C(=O)OC(C(=O)Nc1cc(C(F)(F)F)ccc1Cl)c1ccccc1 (stereo not given in full) | -30% | ?
Cc1ccc(OCCn2c(CCNC(=O)C(C)C)nc3ccccc32)cc1 | -9% | -6%
COc1ccc(CC(=O)N2CCc3cc(OC)c(OC)cc3C2COc2ccc(F)cc2)cc1 (stereo not given) | ? | 0%
CCN(CCCNC(=O)c1cc2cc3cc(C)ccc3nc2s1)c1cccc(C)c1 | 1% | -4%
Cc1cccc(C)c1Nc1nnc(SCC(=O)Nc2cc(S(=O)(=O)N3CCCCC3)ccc2Cl)s1 | 13µM* | -3%
Cn1c(C(=O)NCCN2CCc3ccccc3C2)cc2c(=O)n(C)c3ccccc3c21 | ? | 25µM*
COc1ccc(Nc2cc(C(=O)NCc3cccs3)c3ccccc3n2)cc1 | ? | 1%
COc1ccccc1C(=O)Nc1ccccc1C(=O)OCc1cc(=O)n2ccsc2n1 | 7% | 1%
O=C(CSc1nc(-c2ccccc2)c(-c2ccccc2)o1)Nc1nncs1 | 6% | 0%
COc1ccc(-c2nnc3n2N=C(c2ccccc2)CS3)cc1OC | 26% | -7%
COC(=O)c1c(-c2ccccc2)csc1NC(=O)c1c(-c2ccccc2)noc1C | 20µM* | -3%
Cc1nc(NC(=O)CC(C)C)sc1-c1csc(Nc2ccc(Cl)cc2Cl)n1 | 16µM* | -1%
Cc1cc(C(=O)CSc2nn3c(=O)c(C(C)(C)C)nnc3s2)c(C)n1-c1ccc(F)cc1 | 13µM* | 2%
COC(=O)c1sc2cccc(F)c2c1S(=O)(=O)N1CCN(c2cccc(OC)c2)CC1 | ? | -4%
O=C(Nc1cccc(NC(=O)c2ccc(-c3ccc(Br)cc3)o2)c1)c1ccco1 | 32µM* | -7%
CCC1CN(C(=O)C2CCN(S(=O)(=O)c3c(C)noc3/C=C/c3ccccc3F)CC2)c2cc(Cl)ccc2O1 (stereo not given) | 3.2µM* | -3%
COc1ccc(CCNC(=O)CSc2nnc(-c3ccc(C)cc3)c(-c3ccc(C)cc3)n2)cc1OC | 2% | 0%
CCOC(=O)c1c(NC(=O)c2ccccc2Br)sc2c1CCc1ccccc1-2 | 16µM* | -6%
Cc1c(C)n(Cc2ccccc2)c2ccc(C(=O)NCc3ccco3)cc12 | ? | -5%
Nc1ccc(-c2nc3ccc([N+](=O)[O-])cc3[nH]2)cc1 | -2% | -9%
CC1CCc2c(sc(NC(=O)CSc3ncnc4c3cnn4-c3ccccc3Cl)c2C#N)C1 (stereo not given) | 10µM* | 5%
O=C1CSC(c2cn(-c3ccccc3)nc2-c2cc3ccccc3o2)N1Cc1ccccc1 (stereo not given) | ? | 4%
SMILES | Cruzain noTriton | Cruzain Triton
COc1ccc(OC)c(NC(=S)N(CCc2c(C)[nH]c3ccccc23)Cc2cccs2)c1 | ? | 1%
FC(F)(F)c1cccc(-n2cc(-c3ccccc3)c3c(N4CCCCC4)ncnc32)c1 | 7% | 0%
O=C(COC(=O)/C=C/c1ccccc1[N+](=O)[O-])Nc1ccc(OCc2ccccc2)cc1 | 25µM* | 3%
O=[N+]([O-])c1ccc(O)c(N=Cc2sc3ccccc3c2O)c1 | 13µM* | -9%
C=C(C)CSc1nc(-c2ccccc2)cc(-c2ccc(OC)cc2)c1C#N | -29% | -4%
CCCC/C=C/C(NC(=O)c1ccccc1)c1ccccc1 (stereo not given) | -8% | -8%
Cc1ccc(-n2c(SCC(=O)Nc3ccc4c(c3)OCCO4)nc3c([nH]c4ccccc43)c2=O)cc1 | 25µM* | -7%
CCCCC(CC)CNC(=O)CCCc1nnc2n(CCC)c(=O)c3sccc3n12 (stereo not given) | ? | -2%
COC(=O)c1ccc2c(=O)[nH]c(CN3c4ccccc4CC3C)nc2c1 (stereo not given) | ? | -2%
O=C(c1ccc(F)cc1)c1ccc(N2CCCC2)cc1 | 2% | -7%
C#CCSc1nc(-c2ccccc2)cc(-c2ccccc2)c1C#N | -28% | -6%
COc1ccc(Cc2nnc(NC(=O)c3ccc(Cl)c([N+](=O)[O-])c3)s2)cc1 | 16µM* | 7%
Cc1ccc2nc(SCC(=O)Nc3ccc(F)c([N+](=O)[O-])c3)[nH]c2c1 | ? | 14µM*
CCOC(=O)c1c(-c2ccc(F)cc2)csc1NC(=O)c1c(-c2ccccc2)noc1C | -49% | -5%
N#Cc1c[nH]n2c(NC3CCCC3)c(-c3ccc(Cl)cc3)nc12 | ? | -8%
O=S(=O)(Nc1nccs1)c1ccc([As](=O)(O)O)cc1 | 6% | 0%
